Results on 72 compounds are retold here after ChEMBL document CHEMBL4513216, “Probing the Open Global Health Chemical Diversity Library for Multistage-Active Starting Points for Next-Generation Antimalarials” (ACS Infect Dis, 2020).

Screen size: about 65,000 compounds; about 2,100 (3.2%) showed an effect of 50% or more. The median lay at about -52%. The full list was thinned out, with strong results kept by preference.

The experiment relates to Plasmodium falciparum. In words: Screen against P. falciparum Asexual Blood Stage (ABS), at 5uM. The format is functional, Dd2. As to conditions: tested at 5 uM.
As to `CC(=O)N1[C@H](CN(C)C)C[C@@H]2CN(C(=O)c3ccno3)CC[C@@H]21`, the INHIBITION is 22.2%.

For the compound `O=C(O)c1ccc(CC2CCN(Cc3ccc(-c4cc[nH]n4)o3)C2)cc1` (configuration not stated), the INHIBITION is reported as -200%. Then `CN(C)S(=O)(=O)N1CC[C@]2(O)CCN(Cc3cccc(F)c3)C[C@@H]2C1`, with 20.7%. Then `O=C(Cc1ccccc1)C1CCCN(Cc2cncn2C2CCCC2)C1` (configuration not stated), with 57.8%; and `CC(C)Nc1ncnc2c1CCN(C(=O)c1ccncc1F)CC2`, with -7.41%; and `Cc1cc(C(=O)N2CCCC3(COCCN(CCN(C)C)C3)C2)no1` (configuration not stated), with -49.7%. Then `O=C(c1c[nH]cn1)N1CCC(F)(F)C2(CCN(c3cnccn3)C2)C1` (configuration not stated), with -94.9%; and `Cc1cc(NC(=O)NC(C)CN2CCN(c3ccccc3)CC2)on1` (configuration not stated), with 59.6%; and `Cc1nn(C)c2cnn(Cc3ccc(C(=O)NC4CC4)cc3)c12`, with -60.4%. As to `CC(=O)N1CCN(C(=O)C[C@@H]2C[C@@H](C(C)C)[C@H](CC#N)C=C2C)CC1`, the INHIBITION was 53.5%.

Consider `CC(C)CN1C(=O)CCC12CCC(NC(=O)NCc1cccnc1)CC2` (configuration not stated), for which the INHIBITION stood at -167%. Regarding `CS(=O)(=O)N1CC(c2nc(N)ncc2-c2ccc(F)cc2)C1`, the INHIBITION is -47.4%. Next, `COC[C@@]12CCO[C@@H]1CCN(Cc1ccccc1OC)C2`: 29.7%; `O=C(c1ccsc1)N1CCc2ncc(Cn3cncn3)n2CC1`: -17.9%. Next, `O=C(NC1CCN(CC2CCCC2)C1)N1CCC(OCC2CC2)CC1` (configuration not stated): 64.5%.

Regarding `CC(=O)N(Cc1ncc(C(C)C)o1)C1CCN(Cc2cc(C)on2)C1` (configuration not stated), the INHIBITION is recorded as -83.8%. Next, `O=C(NC1CCC1)[C@H]1CCS(=O)(=O)[C@@H]2CN(CCc3ccccc3)C[C@H]12`: -96.2%; `Cc1ccccc1-c1cc(C(=O)N2CCCC(n3ccnc3C)C2)[nH]n1` (configuration not stated): -29.5%; `COc1ccc(S(=O)(=O)N2C[C@@H]3CN(C)CCO[C@@H]3C2)cc1`: 60.2%. Next, `CC(C)c1nc(N2CCC(N3CCSCC3)CC2)c2cnn(C)c2n1`: -57%. Next, `CN1CCC(c2cccc(Cc3ccc(F)cc3)n2)CC1`: 0.302%; `CN1CCCN(c2nc3c(cnn3C(C)(C)C)c(=O)[nH]2)CC1`: -12.6%. On to `CN1CC(=O)N(c2cccc(F)c2)CC12CCN(Cc1nccs1)C2` (configuration not stated), for which the INHIBITION is reported as -71.1%. `CCN(CC)CCNC(=O)c1cc(C(C)C)nc(N2CCCC2)n1`: the INHIBITION is on record as -32.6%.

On to `O=S1(=O)CCC(NCCn2cncc2-c2ccc3c(c2)CCCO3)C1` (configuration not stated), for which the INHIBITION is -91.4%.

As for `CN1CCc2nc(C3CCN(C(=O)CCC4CCCC4)CC3)ncc2C1`, the INHIBITION was -37.6%. Turning to `O=C(Nc1nccs1)NC1CCN(Cc2ccccc2)CC1`, the INHIBITION stood at 28.3%. Next, `CC(C)c1nc(CN2CCCCC2)cs1`: -114%; `CCn1ncc2c(C(F)(F)F)cc(-c3ccn(C)n3)nc21`: -88%. Next, `COCC(=O)Nc1ccnn1-c1ccc(Cl)cc1`: 68.3%; `OCCCNc1nc(O)c2c(n1)-c1ccccc1CC21CCCCC1`: 4.32%.

On to `Cc1ccc(CN2CCC3(CC2)NC(=O)CC3c2ccccc2)s1` (configuration not stated), for which the INHIBITION was 53.7%. Next, `COCCC(=O)N1C[C@H]2CN(Cc3cccnc3)C(=O)[C@H]2C1`: -55.2%; `COc1cc(C(=O)NCC2CC2)nc2c(C)cc(F)cc12`: -103%; `c1coc(CN2CC[C@H]3O[C@@H](COCC4CC4)CC[C@H]32)c1`: -93.2%. Next, `COCCn1cncc1CN1CCCC(C(=O)Cc2ccccc2)C1` (configuration not stated): -43.6%. Consider `COc1ccc(F)c(F)c1CN1CC(=O)N(c2ccccc2C)CC1C` (configuration not stated), for which the INHIBITION is reported as 30.6%. Next, `COc1cc(CN2CCCC(Nc3cccc(F)c3)C2)cc(OC)c1O` (configuration not stated): 36.9%; `CCc1n[nH]c(C2CN(C(=O)c3ccnc(N(C)C)c3)CCO2)n1` (configuration not stated): -77.2%; `CN(C(=O)Cc1ccccc1F)C1CCN(c2ccccn2)CC1`: -73.8%. Take `Cc1ccc(-c2noc(CN3CCOC(CN(C)C)C3)n2)cc1F` (configuration not stated): the INHIBITION is 53.2%. Consider `Cn1cc(N2CC3(CCN(C(=O)c4cccn4C)CC3)OCC2=O)cn1`, for which the INHIBITION is given as -94.7%.

On to `Cc1ncsc1C(=O)NCc1ccnc(N2CCN(C)CC2)c1`, for which the INHIBITION worked out at 62.9%. In the case of `COC[C@]1(O)CCN(C2CCN(c3ccc(OC)cc3)CC2)CC1(C)C`, the INHIBITION amounted to -57.6%. Next, `c1ccc(OCC2CC3(CCN(CC4CCOCC4)CC3)CO2)nc1` (configuration not stated): -83.4%; `CC1CCC(NCCNC(=O)c2cccs2)CC1` (configuration not stated): 63.7%.

For `CN(Cc1ccoc1)C(=O)Cn1ncc(N(C)C)cc1=O`, the INHIBITION is recorded as -36.7%. Consider `CCn1nc2c(cc1=O)CN(c1ncnc3ccsc13)CC2`, for which the INHIBITION is given as 17.6%.

In the case of `Cc1nc(C2CCCN2C(=O)COc2ccccc2)ncc1C(N)=O` (configuration not stated), the INHIBITION was -61%. Then `CCc1noc(C2CCCCN2C(=O)c2nnc3ccccc3n2)n1` (configuration not stated), with 65.5%; and `O=C(NCc1ccc2c(c1)CCCO2)c1ccc(C2CCNC2)cc1` (configuration not stated), with -95.6%. For `O=C1NCCCc2[nH]c(Cc3cccc(Cl)c3)nc21`, the INHIBITION is recorded as -167%. Next, `COCCN1CCOCC2(CCCN(Cc3cccc(F)c3)C2)C1` (configuration not stated): 9.71%; `CN1CCN(C(=O)c2nc3c(o2)CN(C(=O)c2cccnc2)C3)CC1`: -0.0268%. On to `O=C1CCC2(CCN(c3cccc(C(F)(F)F)n3)CC2)CN1CCO`, for which the INHIBITION is -33.7%.

As to `CCC(CO)N(CC=C(C)C)Cc1ccsc1` (configuration not stated), the INHIBITION is 23.4%. Take `Cc1ccc(N(CCC#N)C(=O)CN2CCCC2c2ccsc2)cc1` (configuration not stated): the INHIBITION was 46.2%.

Turning to `Cc1cc(-c2cnc(NC3CCCCC3)nc2-c2ccco2)on1`, the INHIBITION is given as -49.1%. Regarding `CC(C)Cc1cc(-c2cc(-c3ccc[nH]3)nc(N)c2C#N)n[nH]1`, the INHIBITION was determined as 61.3%.

For the compound `Cc1nn(C)c(N2CCOCC2)c1CNCc1nccs1`, the INHIBITION was -58.2%. Then `CC(=O)N(Cc1ncc(C(C)C)o1)C1CCN(Cc2ccno2)C1` (configuration not stated), with 45.7%; and `CCOc1ncccc1CNC(=O)c1c(C)oc(C)c1C`, with 58.4%; and `CC(C)c1noc(CN2CCN(C(=O)c3cccnc3O)CC2)n1`, with -63.3%. Then `c1ccc(OCc2ccncc2)c(CNC2CCc3ncnn3C2)c1` (configuration not stated), with -32.4%; and `COCc1nn(CC2CC2)c2c1CN(Cc1ccco1)CC2`, with -53.2%. Next, `O=C(CNCCn1cccn1)NCC1(c2ccccc2)CCC1`: -77%. Turning to `COCC1(Nc2nc(C)nc3c2cnn3C)CCCC1`, the INHIBITION is -142%. In the case of `Cn1ccnc1-c1nccn1-c1cccc(CN2CCCC2)c1`, the INHIBITION is reported as -2.05%. Consider `CCOc1nc2cnccc2n(CC(=O)NCc2ccc(C)cc2)c1=O`, for which the INHIBITION is on record as -10.3%. Consider `Cc1nc(COc2ccc(CNCCn3cccn3)cc2)cs1`, for which the INHIBITION was -107%.

As to `CN(Cc1ccco1)C1CCC12CCN(C(=O)c1ccncc1)CC2` (configuration not stated), the INHIBITION is 38.3%.

As for `NC(=O)c1cc(C2CCCN(CCOc3ccc(F)cc3)C2)n[nH]1` (configuration not stated), the INHIBITION was 52.4%.
